Consider 195 variants from a collection of fitness landscapes (doi:10.1016/j.celrep.2020.107928).

To fix the notation:
B1: Caulobacter ParB omega fusion; a variant is named by its letters at X, in order, B8GW30 (parent)
chain: MESVVVGEPGMSEGRRGLGRGLSALLGEVDAAPAQAPGEQLGGSREAPIEILQRNPDQPRRTFREEDLEDLSNSIREKGVLQPILVRPSPDTAGEYQIVAGERAWRAAQRAGLKTVPIMVRELDDLAVLEIGIIENVQRADLNVLEEALSYKVLMEKFERTQENIAQTIGKSXSHVANXMRLLXLPDEVQSYLVSGELTAXHARAIAAAADPVALAKQIIEGGLSVRETEALARKAPNLSAGKSKGGRPPRVKDTDTQALESDLSSVLGLDVSIDHRGSTGTLTITYATLEQLDDLCNRLTRGI

The full ranking holds about 81,000 sequences; the median of “one-hybrid fitness for binding parS DNA” is about -0.17, and the highest 2% start at about 0.51. The full list was thinned out, with the highest values kept by preference.

Variants of B1 are the subject of this experiment. Briefly: one-hybrid fitness for binding parS DNA (scaled: cognate 1, non-cognate 0); higher = stronger binding. The settings on record: with parS DNA site. The method in brief:
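Fitness is the rescaled log change in variant-to-wild-type read ratio, measured by Illumina sequencing of plasmids before and after bacterial one-hybrid selection. The scale puts cognate at 1 and non-cognate at 0. Selection of Caulobacter ParB libraries, four specificity codons randomised, took place in E. coli USO with a HIS3 reporter, site 19 bp from the promoter, over 48 hours at 37°C on M9-minus-histidine with 0.1 mM IPTG and 5 mM 3-AT.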
For the variant HGTW, the “one-hybrid fitness for binding parS DNA” value was at most 0.2.
Regarding PNLY, the “one-hybrid fitness for binding parS DNA” value is at most 0.2.
To DLLY belongs at most 0.2.
As to KFNA, the “one-hybrid fitness for binding parS DNA” value was at most 0.2.
As for RGYA, the figure is 0.225; as for RDDA, at most 0.2.
RGRA: the “one-hybrid fitness for binding parS DNA” value was 0.496.
With RFNA, the “one-hybrid fitness for binding parS DNA” value amounted to 0.57.
To RSRA belongs 0.605; to RCYH, 0.301; to REDA, at most 0.2.
On to RCYA, for which the “one-hybrid fitness for binding parS DNA” value is 0.619.
For RSDA, the “one-hybrid fitness for binding parS DNA” value came to 0.515.
As for RFDA, the figure is 0.46; as for RDRA, at most 0.2.
To CFAA belongs at most 0.2; to RNLW, at most 0.2.
As for NVSV, the figure is at most 0.2; as for DDCG, at most 0.2.
Turning to KMYG, the “one-hybrid fitness for binding parS DNA” value was at most 0.2.
To QRCI belongs at most 0.2; to APES, at most 0.2.
To SERT belongs at most 0.2.
Take LITT: the “one-hybrid fitness for binding parS DNA” value is at most 0.2.
Consider MNRC, for which the “one-hybrid fitness for binding parS DNA” value is at most 0.2.
To DIAI belongs at most 0.2.
As for ACMT, the “one-hybrid fitness for binding parS DNA” value is at most 0.2.
As to YQQG, the “one-hybrid fitness for binding parS DNA” value is at most 0.2.
As for DSYA, the figure is at most 0.2; as for RSPA, at most 0.2.
To RSYA belongs 0.602; to RHVS, 0.927.
As for RHKS, the figure is 0.777; as for RHVN, 0.302.
Regarding RHKN, the “one-hybrid fitness for binding parS DNA” value came out at 0.365.
With RHVD, the “one-hybrid fitness for binding parS DNA” value is at most 0.2.
As for RHKP, the figure is at most 0.2; as for KQDV, at most 0.2; as for HTPC, at most 0.2.
To AALR belongs at most 0.2.
As for WLII, the figure is at most 0.2.
In the case of YSML, the “one-hybrid fitness for binding parS DNA” value is at most 0.2.
As for RMVR, the figure is at most 0.2.
As for RMKT, the figure is 0.764; as for RMKM, 0.391.
Consider RMVF, for which the “one-hybrid fitness for binding parS DNA” value was found to be 0.259.
As for RMKD, the figure is at most 0.2; as for RMVT, 0.875; as for TDKS, at most 0.2.
Consider CMDR, for which the “one-hybrid fitness for binding parS DNA” value is at most 0.2.
To TNLK belongs at most 0.2; to RLPN, 0.225.
As for RLIN, the figure is 0.38.
In the case of RLPD, the “one-hybrid fitness for binding parS DNA” value was at most 0.2.
As for RLIS, the figure is 1.
To RLIP belongs at most 0.2; to RLPS, 0.86; to IHED, at most 0.2.
To PMWM belongs at most 0.2; to RFKD, at most 0.2.
For the variant RFVN, the “one-hybrid fitness for binding parS DNA” value is 0.26.
To RFKG belongs 0.988; to NFVG, at most 0.2; to NFKG, at most 0.2.
To RFVG belongs 0.77.
As for LLAH, the figure is at most 0.2.
As for KLSS, the “one-hybrid fitness for binding parS DNA” value is at most 0.2.
To YSYS belongs at most 0.2; to RRVG, 0.836.
Regarding RRKK, the “one-hybrid fitness for binding parS DNA” value was at most 0.2.
To RRVQ belongs at most 0.2; to RRKG, 0.708; to RRVR, at most 0.2.
With RRKF, the “one-hybrid fitness for binding parS DNA” value is at most 0.2.
For LFLG, the “one-hybrid fitness for binding parS DNA” value was at most 0.2.
On to SWLK, for which the “one-hybrid fitness for binding parS DNA” value was at most 0.2.
To PTSL belongs at most 0.2; to QPAA, at most 0.2.
In the case of FRES, the “one-hybrid fitness for binding parS DNA” value is at most 0.2.
To PPSL belongs at most 0.2; to SYQW, at most 0.2; to DTNA, at most 0.2.
On to RTDA, for which the “one-hybrid fitness for binding parS DNA” value came to 0.554.
As to RTNA, the “one-hybrid fitness for binding parS DNA” value came out at 0.722.
For the variant NTNA, the “one-hybrid fitness for binding parS DNA” value was at most 0.2.
Turning to RGDA, the “one-hybrid fitness for binding parS DNA” value is 0.235.
As for WHYV, the figure is at most 0.2.
To HFVM belongs at most 0.2; to QFAC, at most 0.2; to RPGG, at most 0.2.
As for RIGG, the “one-hybrid fitness for binding parS DNA” value turned out to be 1.02.
For the variant RCGG, the “one-hybrid fitness for binding parS DNA” value amounted to 1.01.
To REGG belongs 0.2.
To RIGD belongs at most 0.2; to RSGG, 0.998; to RSGK, at most 0.2.
As for RIGH, the figure is 0.246; as for RLGH, 0.204.
Regarding RDGG, the “one-hybrid fitness for binding parS DNA” value is at most 0.2.
To RLGN belongs 0.469; to RLGG, 0.995.
HLHN: the “one-hybrid fitness for binding parS DNA” value is at most 0.2.
As for EVNR, the figure is at most 0.2.
To RCWR belongs at most 0.2; to NFVA, at most 0.2; to MAPR, at most 0.2.
As for YLCV, the figure is at most 0.2; as for DLKG, at most 0.2; as for TWYC, at most 0.2.
Take TAYD: the “one-hybrid fitness for binding parS DNA” value is at most 0.2.
As for PPTG, the figure is at most 0.2; as for RQPD, at most 0.2.
As to RQPH, the “one-hybrid fitness for binding parS DNA” value is at most 0.2.
As for RQPG, the “one-hybrid fitness for binding parS DNA” value stood at 0.514.
To RQIN belongs 0.248; to RQIH, at most 0.2; to RQIG, 0.805.
To LCRT belongs at most 0.2; to CNIR, at most 0.2.
Regarding TNIS, the “one-hybrid fitness for binding parS DNA” value was at most 0.2.
As for ASKM, the figure is at most 0.2; as for RCDP, 0.204.
To RCNP belongs at most 0.2.
As for RSDH, the “one-hybrid fitness for binding parS DNA” value was at most 0.2.
To RCDS belongs 1.02; to RSDP, at most 0.2; to RSNS, 0.959.
RCNS: the “one-hybrid fitness for binding parS DNA” value was found to be 0.908.
To RPNS belongs at most 0.2; to RSDS, 0.939; to RSNH, 0.203.
To RSND belongs at most 0.2; to RPDS, at most 0.2.
FIST: the “one-hybrid fitness for binding parS DNA” value was at most 0.2.
To SDVE belongs at most 0.2; to QNER, at most 0.2.
To HDLW belongs at most 0.2; to GHTP, at most 0.2; to IPGC, at most 0.2.
Regarding FIPR, the “one-hybrid fitness for binding parS DNA” value is at most 0.2.
To LDNV belongs at most 0.2.
To RMTP belongs at most 0.2; to RITR, at most 0.2.
To RTTN belongs 0.415; to RTTC, 0.991; to RSTQ, at most 0.2.
Consider RTTQ, for which the “one-hybrid fitness for binding parS DNA” value was at most 0.2.
With RSTC, the “one-hybrid fitness for binding parS DNA” value amounted to 0.97.
As for RMTC, the figure is 0.985; as for RITY, 0.443; as for RETC, at most 0.2.
To RMTR belongs at most 0.2; to RITC, 0.962; to QHHF, at most 0.2.
To PRIV belongs at most 0.2.
In the case of VMLC, the “one-hybrid fitness for binding parS DNA” value is at most 0.2.
As for DQKI, the figure is at most 0.2; as for NPVG, at most 0.2; as for FASY, at most 0.2.
To GGAS belongs at most 0.2; to RRTC, 0.616.
As for RCTC, the “one-hybrid fitness for binding parS DNA” value is 1.
To RDTC belongs at most 0.2; to RKTN, 0.336.
As for RRTR, the figure is at most 0.2; as for RKTP, at most 0.2; as for RHTH, at most 0.2.
As for RHTC, the figure is 0.946.
As for RKTC, the “one-hybrid fitness for binding parS DNA” value was 0.793.
As for RPTC, the figure is at most 0.2; as for RHTY, 0.41.
To NRTC belongs at most 0.2; to MMQL, at most 0.2.
As for GRRM, the figure is at most 0.2; as for RHSV, at most 0.2.
For AKSG, the “one-hybrid fitness for binding parS DNA” value was at most 0.2.
Turning to REHW, the “one-hybrid fitness for binding parS DNA” value is at most 0.2.
As for EAGS, the figure is at most 0.2; as for KYAG, at most 0.2; as for ELVS, at most 0.2.
As for SVCS, the figure is at most 0.2; as for LPIR, at most 0.2.
On to GTYV, for which the “one-hybrid fitness for binding parS DNA” value was at most 0.2.
To VEST belongs at most 0.2; to SGLP, at most 0.2.
Turning to CLRH, the “one-hybrid fitness for binding parS DNA” value is 0.227.
To RFTN belongs 0.405; to RATC, 0.982.
To RATP belongs at most 0.2; to RLTM, 0.346.
As for RLTN, the figure is 0.43.
As to RLTC, the “one-hybrid fitness for binding parS DNA” value was 1.
As for RFTC, the figure is 0.95.
As for RATN, the figure is 0.436.
To NFTC belongs at most 0.2.
